Results published in PubChem BioAssay AID2018 (Sanford-Burnham Center for Chemical Genomics, 2009).
Among all 1,200 compounds or so, about 600 (50%) were called active. The set was probably picked from earlier hits. Some of the results follow. Potency and affinity values are given separately. A number with no mark means an inactive call. Rule as the data show it: active = inhibition above about 42%; inactive = the rest.

The compounds below were run against SUMO-conjugating enzyme UBC9 (Homo sapiens) (UniProt P63279) (assay: blockers of UBC9-mediated SUMO conjugation – biochemical, AlphaScreen, SUMOylation inhibitor project, confirmation (AID 2018)). Details: AlphaScreen in vitro SUMOylation assay; at 35 µM; active compounds read high.
Sequence of SUMO-conjugating enzyme UBC9 (Homo sapiens) (P63279 whole entry, looked up): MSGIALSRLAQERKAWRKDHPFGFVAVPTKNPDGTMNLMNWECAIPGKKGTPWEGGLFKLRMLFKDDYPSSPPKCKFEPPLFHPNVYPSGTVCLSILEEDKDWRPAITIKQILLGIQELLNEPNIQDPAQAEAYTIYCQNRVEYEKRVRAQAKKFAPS

| Compound | inhibition |
| --- | --- |
| O=C(/C=C\c1ccco1)c1ccc(NC(=O)c2ccco2)cc1 | 56.4% (active) |
| O=c1c2ccccc2oc2cc(NCCCN3CCOCC3)ccc12 | -1.4% |
| Cc1cccc(S(=O)(=O)C(C#N)c2nc3ccccc3nc2N2CC(C)OC(C)C2)c1 (stereo unspecified) | 3.9% |
| CCOc1cc2c(C#N)c(N3CCCCC3)nc(N)c2c(N)n1 | 101% (active) |
| NNc1nc2c(Cl)ccc(Cl)c2s1 | 8% |
| O=S(=O)(Nc1ccc2c(c1)nc1n2CCN(Cc2ccccc2)C1)c1ccccc1 | -3.3% |
| CCOCCCNC1=C(Cl)C(=O)c2ccccc2C1=O | 90.1% (active) |
| CCOc1ccc(S(=O)(=O)N2CCCC(C(=O)NCc3ccco3)C2)cc1 (stereo unspecified) | 4.2% |
| CC(=O)Nc1ccc2nc3ccccc3nc2c1 | 15.1% |
| CCc1cccc(NC(=S)Nc2cccc3ccccc23)c1 | 15% |
| COc1ccc(C=Nc2ccc3[nH]ncc3c2)c(O)c1 | 19.3% |
| CCOc1cc(CNc2ccc(N3CCN(C(C)=O)CC3)cc2)cc(Br)c1OC | 45.3% (active) |
| Cc1ccc(C)c(S(=O)(=O)c2c(N)n(/N=C/c3ccco3)c3nc4ccccc4nc23)c1 | 23% |
| Cc1ccc(-n2c(SCC(=O)Nc3ccc4c5c(cccc35)CC4)nc(O)cc2=O)cc1 | 30.4% |
| CN(C)/C=N/c1nc2nccc(-c3cccnc3)n2n1 | -4% |
| O=C(NCc1ccc(F)cc1)C(=O)c1cn(CC(=O)N2CCCC2)c2ccccc12 | 11.6% |
| CCN(CC)Cc1c(O)ccc2c(=O)c(Oc3ccccc3OC)coc12 | 3.9% |
| Cc1c(C(=O)c2ccc(Cl)cc2[N+](=O)[O-])c2ccccn2c1CCC#N | 17.8% |
| Cc1cccc(-c2n[nH]c(=S)n2/N=C/C=C/c2ccco2)c1 | 37.5% |
| Oc1ccc(C=Nc2cccc3ncccc23)c(O)c1 | 27.7% |
| N#CC(c1nc2ccccc2nc1N1CCCC1)S(=O)(=O)c1cccs1 (stereo unspecified) | 37.3% |
| C=CCN(CC=C)c1nc2ccccc2nc1C(C#N)C(=O)OC(C)C (stereo unspecified) | -10.3% |
| CNc1nnc(-c2cc3ccccc3oc2=O)s1 | 28.9% |
| Cc1oc2c(c(C)cc3oc(=O)c(CC(=O)NCC(=O)NCC(=O)NCC(C)O)c(C)c32)c1C (stereo unspecified) | -15.6% |
| O=C1C(NS(=O)(=O)c2cccs2)=C(N2CCN(c3cccc(C(F)(F)F)c3)CC2)C(=O)c2ccccc21 | 88.2% (active) |
| C=CCn1c(N)c(C(=O)OC(C)(C)C)c2nc3ccccc3nc21 | 5.9% |

| Compound | inhibition |
| --- | --- |
| Cc1ccc(-c2nn(-c3ccccc3)cc2/C=C2\SC(=S)N(CCCCCC(=O)O)C2=O)o1 | 74.8% (active) |
| CCOC(=O)C1CCN(C2=C(NS(=O)(=O)c3ccc(Br)cc3)C(=O)c3ccccc3C2=O)CC1 | 91.9% (active) |
| CC(C)c1ccccc1NC(=O)COc1ccc(C(=O)NCCc2ccccc2)cc1 | 26.7% |
| CCN(CC)c1cc(Cl)c2nonc2c1N | 16.4% |
| Nc1ccc2c(c1)sc1ccccc12 | 20.5% |
| COc1cc(=O)n(C)c2c(OCC3OC(C)(C)OC3(C)C)cccc12 (stereo unspecified) | 11.2% |
| N#CC1=C(SCC(=O)NC23CC4CC(CC(C4)C2)C3)NC(=O)C(C#N)C12CCCCC2 (stereo unspecified) | -21.2% |
| Cc1ccc(C)c(S(=O)(=O)Nc2cc(SCC(=O)O)c(O)c3ccccc23)c1 | 51.2% (active) |
| O=[N+]([O-])c1ccc(C=Nc2cccc3ccccc23)s1 | 82.6% (active) |
| CC1=NN(c2ccccc2)C(=O)C1 | 53.2% (active) |
| COc1cc(OC)cc(-c2nc(-c3ccccc3)no2)c1 | -70.2% |
| COc1ccc2ccc3c(c2c1)N=C[C@]1(O3)N(C)c2ccccc2C1(C)C | 27.7% |
| CC(C)C(=O)Nc1cccc(C(=O)NCc2ccc3c(c2)OCO3)c1 | 13.6% |
| Cc1c(N=C2C=CC(=O)c3ccccc32)c(=O)n(-c2ccccc2)n1C | 102% (active) |
| COc1cc2c(cc1OC)C(C)=NC1(CCCCC1)C2 | -0.1% |
| Cc1ccc(/C=C2\SC(=S)N(c3cccnc3)C2=O)o1 | 33.6% |
| O=[N+]([O-])c1ccc(N2CCN(CCO)CC2)c2ncccc12 | -17.2% |
| COCCn1c(-c2ccco2)nc2nc3ccccc3nc21 | 19.2% |
| Cc1[nH][nH]c(=O)c1C(c1ccc(-c2ccc(F)cc2)o1)c1c(C)[nH][nH]c1=O | 59.6% (active) |
| O=C1N/C(=N/N=C/c2ccccc2O)SC1Cc1ccc(F)cc1 (stereo unspecified) | 7.4% |
| O=C(N/N=C/c1ccccc1)c1ccc(CN2C(=O)c3cccc4cccc2c34)cc1 | 51.5% (active) |
| CCCCOc1ccc(CSc2ncn[nH]2)cc1 | 3.3% |
| CC(=O)c1ccc2cccc3c2c1N=CN3C | 13.7% |
| C=CCNC(=O)c1c(N)n(-c2cccc(S(N)(=O)=O)c2)c2nc3ccccc3nc12 | 2% |
| O=[N+]([O-])c1c(NCCO)cc(N2CCC3(CC2)OCCO3)c2nonc12 | 8.2% |
| C/C(=C\C(=S)Nc1ccccc1)Nc1cccc2ccccc12 | 29.8% |

| Compound | inhibition |
| --- | --- |
| Cc1oc2c(c(C)cc3oc(=O)c(CC(=O)N[C@H](C(=O)O)C(C)C)c(C)c32)c1C | 10.7% |
| Cn1c(=O)cc(C(=O)N/N=C/c2ccc(Cl)cc2)[nH]c1=O | -20.2% |
| CCOc1ccc(NC(=S)Nc2ccc3nsnc3c2)cc1 | 101% (active) |
| COc1ccc(C(N)c2nccc3cc(OC)c(OC)cc23)cc1OC (stereo unspecified) | 22.1% |
| O=c1[nH]cc(I)cc1I | 8.4% |
| COc1ccccc1Oc1c(C)oc2c(CN3CCN(C)CC3)c(O)ccc2c1=O | 7% |
| Cc1ccccc1N=Cc1cccc(O)c1O | 33.2% |
| NCCc1ccc(O)c(O)c1 | -6.3% |
| CCOC(=O)NC(=O)COC(=O)c1ccc(O)cc1 | 24.8% |
| COc1ccc(N2C(=O)[C@@H]3[C@H](C2=O)[C@H]2c4ccccc4C=CN2[C@@H]3C(C)=O)cc1 | 53.6% (active) |
| CCOc1ccc(N2C(=O)c3ccc(C(=O)OCC(=O)N(CC)C4CCS(=O)(=O)C4)cc3C2=O)cc1 (stereo unspecified) | 42.4% (active) |
| Cc1cc2n(n1)SC(Nc1cccc3ccccc13)N2 (stereo unspecified) | 14% |
| Cc1cccc(C(=O)NC2C(=O)NNC2c2ccc(Cl)cc2)c1 (stereo unspecified) | 69.8% (active) |
| CCOC(=O)c1nn(-c2ccc3c(c2)CCN3C(C)=O)cc1O | 16.7% |
| O=[N+]([O-])c1cc([N+](=O)[O-])c2nonc2c1Nc1ccc(O)cc1 | 37.6% |
| Cc1cccn2c(=O)c3cc(S(=O)(=O)c4ccccc4)c(=N)n(Cc4ccco4)c3nc12 | 27.5% |
| CCOC(=O)C1CC(=O)c2cc(OC)c(OC)cc2C1 (stereo unspecified) | 12.9% |
| COc1cccc(-c2[nH]nc3c2C(c2ccsc2)C(C#N)=C(N)O3)c1 (stereo unspecified) | 24.1% |
| COc1ccc2nc(NC(=O)CCc3ccc(OC)c(OC)c3)sc2c1 | -27% |
| COc1ccc(S(=O)(=O)/N=C2/NC(=O)/C(=C\c3ccco3)S2)cc1 | 40.6% |
| Cc1cc2oc(C(=O)Nc3ccc(S(=O)(=O)Nc4nccs4)cc3)cc(=O)c2cc1Cl | 75% (active) |
| O=C(/C=C/c1ccco1)NC(=S)NNC(=O)c1ccco1 | -483% |
| CN1C(=O)c2cccc3c(S(=O)(=O)NCCc4ccccc4)ccc1c23 | -13% |
| Fc1cccc(NC(=S)Nc2cccc3ccccc23)c1 | 24.1% |
| CC(C)c1onc(C(=O)N2CCC(C(N)=O)CC2)c1[N+](=O)[O-] | -13.8% |
| O=S(=O)(Nc1cc2nc3ccccc3nc2n1Cc1ccccc1)c1ccc(Cl)cc1 | 102% (active) |

| Compound | inhibition |
| --- | --- |
| COc1ccc2nc(/C(C#N)=C\c3ccc(C(=O)O)cc3)[nH]c2c1 | 21.7% |
| COc1cc(/C=C2/C(=O)N(c3ccc([N+](=O)[O-])cc3)N=C2N2CCOCC2)ccc1O | 68.6% (active) |
| CC(=O)c1sc2nc(-c3ccco3)ccc2c1N | 40% |
| O=c1[nH]c(N2CCN(c3ccccc3)CC2)nc2c1CCC2 | 8.8% |
| Cc1ccc(NC2=CC(=O)C(=O)c3ccccc32)cc1 | 100% (active) |
| CCOc1ccc(/C=N/NC(=O)c2cc(-c3ccco3)nc3ccccc23)cc1 | -1.6% |
| Cc1ccc(NC(=O)Nc2cccn(Cc3c(F)cccc3Cl)c2=O)cc1 | 14.6% |
| Oc1ccc2ccccc2c1C=Nc1ccc(Cl)cn1 | 26.1% |
| Cc1cccc(NC(=O)CC2Nc3cccc4cccc(c34)NC2=O)c1 (stereo unspecified) | 28.8% |
| S=C(Nc1ccc2nsnc2c1)N1CCCC1 | 17.9% |
| NCCSc1c(-c2ccccc2)[nH]c2ccccc12 | 4.2% |
| S=c1[nH]nc(-c2ccco2)n1/N=C/C=C/c1ccco1 | 25.8% |
| S=C(NCc1ccc2c(c1)OCO2)Nc1ccc2nsnc2c1 | 25.4% |
| O=C1CCN(c2ncccc2[N+](=O)[O-])CC1 | -9.6% |
| CCc1cc2c(=O)c(Oc3ccccc3F)c(C)oc2c(CN(C)C)c1O | -4.3% |
| FC(F)(F)c1ccccc1NC(=S)Nc1cccc2cnccc12 | 18.9% |
| S=c1[nH]nc(-c2ccccc2Cl)n1/N=C/C=C/c1ccco1 | 34.1% |
| Cc1ccc(-n2nc3ccc(N)cc3n2)c(C)c1 | 39.7% |
| COCCCNC(=O)c1c(N)n(-c2ccccc2)c2nc3ccccc3nc12 | -25.1% |
| Cc1c(N2C(=O)c3ccc4c5c(ccc(c35)C2=O)CC4)c(=O)n(-c2ccccc2)n1C | 93.9% (active) |
| Fc1ccc(NC(=S)Nc2ccc3nccnc3c2)cc1 | 25% |
| COCCn1c(N)c(C(=O)NCC2CCCO2)c2nc3ccccc3nc21 (stereo unspecified) | 42.3% (active) |
| Oc1ccc(NCc2cccc(OCc3ccccc3)c2)cc1 | 81.1% (active) |
